The text below walks through data of PubChem BioAssay AID504692 (The Scripps Research Institute Molecular Screening Center, 2011).

Hit rate of the full screen: of about 340,000 compounds, about 2,000 (0.59%) were called active. This is one part of a sample in which actives are shown more often than they occur. A number with no mark means an inactive call. Cut-off read from the data, not from the text of the source: active = activation mostly above about 9.5% (no sharp cut-off); inactive = mostly below about 7.6%.

Sequence of 5-hydroxytryptamine receptor 5A (Homo sapiens) (P47898 whole entry, looked up): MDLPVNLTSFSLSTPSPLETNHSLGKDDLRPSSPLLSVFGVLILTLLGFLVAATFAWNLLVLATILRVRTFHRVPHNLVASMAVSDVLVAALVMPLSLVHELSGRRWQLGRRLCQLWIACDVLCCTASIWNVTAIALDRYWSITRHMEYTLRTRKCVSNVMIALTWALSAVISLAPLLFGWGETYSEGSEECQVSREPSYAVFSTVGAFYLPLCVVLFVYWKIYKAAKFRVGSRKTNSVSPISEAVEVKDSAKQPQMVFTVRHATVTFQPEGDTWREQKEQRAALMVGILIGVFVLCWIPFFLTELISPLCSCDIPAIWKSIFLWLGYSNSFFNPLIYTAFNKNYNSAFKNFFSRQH

The experiment has as its target 5-hydroxytryptamine receptor 5A (Homo sapiens) (UniProt P47898). As to the kind of experiment: HTR5A agonists in luminescence cell assay, primary screen, counter-screen for OPRM1-OPRD1 heterodimer agonist project, full-deck HTS (AID 504692).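 Note: 0% = cells with vehicle only and 100% = reference agonist.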 As to conditions: cell-based, at 9.3 µM, active compounds read high. For orientation: The purpose of a counterscreen is to sort out artefacts and off-target activity.
For `O=C(N[C@@H](Cc1ccccc1)C(=O)OCc1ccccc1)c1nc[nH]c1C(=O)NC1CCNCC1`, the activation was -1.94%.
For the compound `COc1c(Cl)cc(C(=O)Nc2ccc(Cl)cn2)cc1Cl`, the activation was 18.5% (active).
Consider `O=C(O)c1ccc2c(=O)n3c(nc2c1)/C(=C/c1ccc(OC(F)F)cc1OC(F)F)CC3`, for which the activation is -1.8%.
The same measure for `CC1(C)Cc2cccc(OCC(N)=O)c2O1`: -7.5%; for `O=C(COC(=O)c1ccccc1F)Nc1cc(S(=O)(=O)N2CCOCC2)ccc1N1CCCC1`: -1.44%; for `O=C(Nc1ccc2oc(-c3ccccc3F)nc2c1)c1ccco1`: 0.88%.
For the compound `CC1CC(C)CN(C(=O)C2CC(=O)N(c3ccc(F)cc3)C2)C1` (configuration not stated), the activation is 5.22%.
The same measure for `COC(=O)c1cc(C(=O)OCC(=O)Nc2cc(C)on2)cc([N+](=O)[O-])c1`: 14.7% (active); for `CCCCOc1ccc(NC(=O)CSCC(=O)OCC)cc1`: -1.74%; for `Cc1cc(S(=O)(=O)NC2CCCCC2)ccc1OCC(=O)NCc1cccnc1`: 7.03%.
Regarding `CC(=O)Nc1ccc(C(=O)Nc2cccc(S(=O)(=O)NC3=NCCC3)c2)cc1`, the activation is 1.89%.
For the compound `CC1CCN(S(=O)(=O)c2ccc3c(c2)n(C)c(=O)n3C)CC1`, the activation is 4.68%.
The same measure for `CC(NC(=S)NNS(=O)(=O)c1ccc(C(C)(C)C)cc1)c1ccccc1` (configuration not stated): -3.78%; for `O=C(NCC(F)(F)F)Nc1nnc(C(F)(F)F)s1`: 4%; for `CCOc1ccc(NC(=O)Nc2cc(C)on2)cc1`: 14.5% (active).
On to `O=C(CC(O)(C(F)(F)F)C(F)(F)F)Nc1ccc(Cl)c(Cl)c1`, for which the activation was 20.1% (active).
As for `Cc1cc(C)cc(C(=O)NCC(=O)OCC(=O)N2CCCCC2)c1`, the activation is -2.45%.
The same measure for `NC(=O)C1(N2CCCCC2)CCN(C2CC(=O)N(Cc3ccc(N4CCCC4=O)cc3)C2=O)CC1` (configuration not stated): 1.47%.
The same measure for `O=C(c1cccnc1)N(c1cc2sc(=O)oc2c2ccccc12)S(=O)(=O)c1ccccc1`: 16.1% (active).
For the compound `COc1cccc2sc(N(CCCN(C)C)C(=O)CCS(=O)(=O)c3ccccc3)nc12`, the activation was 8.64%.
The same measure for `COc1ccc(-n2nc3c(N4CCC(C(=O)NCc5ccccc5)CC4)nnc(C)c3c2C)cc1`: -1.31%; for `COc1ccc(CNc2nccs2)cc1`: -2.48%; for `COCCC(=O)N1CCC(Oc2ccc(C(=O)NCc3ccon3)cc2)CC1`: 1.64%.
Take `Clc1ccc(CN2CCCCCC2)cc1Cl`: the activation is 1.18%.
The same measure for `O=S(=O)(NN=C1CCCCCCC1)c1ccc(Br)cc1`: 9.89% (active).
The same measure for `Cc1ccc(C(=O)N/C(=C\c2ccco2)C(=O)N2CCSCC2)cc1C`: 1.54%.
The same measure for `Cc1cc(OCCN2CCCC2)ccc1C(C)C`: 8.01%.
For the compound `COc1cc(OC)c(-n2cc(-c3ccc(Cl)cc3)[nH]c2=O)cc1Cl`, the activation is 5.5%.
For the compound `Cc1nn(CC(=O)NCc2ccccn2)c(C)c1[N+](=O)[O-]`, the activation is -1.81%.
The same measure for `Cc1cc(C)c2nc(N(CCN(C)C)C(=O)/C=C/c3cccs3)sc2c1`: 11.5% (active); for `O=C(Nc1ccccc1Cc1ccccc1)c1ccc2c(c1)SC1=NS(=O)(=O)CCN12`: 6.02%; for `O=C(OCc1ccc([N+](=O)[O-])cc1)C1CC(=O)N(Cc2ccccc2Cl)C1` (configuration not stated): -0.92%.
The same measure for `COc1ccc(C(=O)NC2=NCCS2)c(OC)c1`: 4.66%.
The same measure for `CC(C)CC(=O)NC(=S)NCc1ccccc1`: -0.72%; for `Cc1ccc(C(=O)O/N=C(\N)c2ccccn2)cc1Cl`: 4.33%; for `CC[C@]12c3[nH]c4cc(CCC(=O)N(C)C)ccc4c3CCN1C(=O)[C@@H](CC(=O)NCc1ccco1)C[C@@H]2C(=O)N1CCN(C(=O)c2ccco2)CC1`: -2.65%.
Regarding `COC(=O)c1cc(S(=O)(=O)N2CCN(c3cc(C)ccc3C)CC2)c[nH]1`, the activation is 14.8% (active).
As for `O=C(Cc1ncc(C(F)(F)F)cc1Cl)Nc1cccc(Br)c1`, the activation was -3.41%.
For `CC(C)(C)NC(=O)COC(=O)c1cc(Cl)ccc1[N+](=O)[O-]`, the activation is 7.24%.
The same measure for `COc1ccccc1C(=O)COC(=O)COc1ccc(C#N)cc1`: -2.03%; for `CN(Cc1cccnc1)C(=O)c1cc(COc2ccc3ncccc3c2)on1`: 11.7% (active).
Take `O=C(CN(C(=O)c1csnn1)c1cccc(F)c1)NCc1ccc(F)cc1`: the activation was -2.96%.
The same measure for `COC(=O)c1ccc(NCc2cc(O)ccc2O)cc1`: 6.1%; for `Cc1cccc(OCC(=O)Nc2ccccc2F)c1`: 0.76%.
The same measure for `CCOC(=O)c1c(NC(=O)CSc2cn(CC)c3ccccc23)sc2c1CCC2`: -4.94%; for `O=C(c1ccc(Oc2ccc(Cl)cc2)c([N+](=O)[O-])c1)N1CCCC1`: 11% (active).
With `CCCOc1ccc(C(=O)CCC(=O)OC(C)C(=O)Nc2ccc(NC(C)=O)cc2)cc1` (configuration not stated), the activation is 2.99%.
The same measure for `CCc1cccc(C)c1NS(=O)(=O)c1c(C)nc2sccn2c1=O`: 0.59%; for `COc1ccc(S(=O)(=O)N2CCC(C(=O)NCCC(=O)NCc3cccc(OC)c3)CC2)cc1`: -0.19%; for `CCn1nc(C(=O)OCC(=O)N2c3ccccc3CC2C)c2ccccc2c1=O` (configuration not stated): 36.7% (active).
Regarding `COc1ccc(N(CC(=O)NC2CCCC2)C(=O)CS(=O)CC(=O)Nc2ccc3c(c2)OCO3)cc1` (configuration not stated), the activation was 1.5%.
The same measure for `CCC(C)C(N=C1NS(=O)(=O)c2ccccc21)C(=O)N1CCC(C)CC1` (configuration not stated): -4.84%; for `COc1ccc(/C=N/NC(=O)c2ccncc2)cc1CN1CCCc2ccccc21`: 1.74%.
For the compound `COc1ccccc1NS(=O)(=O)c1ccc(C(=O)N2CCN(c3ccccc3O)CC2)cc1`, the activation is -0.27%.
For the compound `COC(=O)c1c(NC(=O)C2CC(C)=C(C)CC2C(=O)O)sc2c1CCCCC2` (configuration not stated), the activation is 5.77%.
For `c1cc(-c2nn[nH]n2)ccc1CN1CCCCC1`, the activation is 19.3% (active).
On to `COc1cccc(-n2c(SCC(=O)NC3CCCCC3)nc3n[nH]c(C)c3c2=N)c1`, for which the activation was 0.63%.
Take `COc1cc2ccccc2cc1C(=O)N(CCN(C)C)c1nc2c(F)cccc2s1`: the activation is 0.73%.
The same measure for `COc1ccc(CCn2ccc(O)c(Cc3ccc(Cl)cc3Cl)c2=O)cc1OC`: -0.18%; for `CC1(C)C2CCC1(CS(=O)(=O)NCCc1c[nH]c3ccccc13)C(=O)C2` (configuration not stated): 41.5% (active).
The same measure for `COc1ccc(/C=C(\NC(=O)c2ccc(OCC(C)C)cc2)C(=O)OCc2ccco2)cc1`: -0.73%; for `CC1(C)C(C=C(Cl)Cl)C1C(=O)N(Cc1ccc(Cl)cc1)C1CCS(=O)(=O)C1` (configuration not stated): 0.53%.
